From ChEMBL document CHEMBL2218924, “A broad activity screen in support of a chemogenomic map for kinase signalling research and drug discovery” (Biochem J, 2013) come the findings set out here.

Experiment [1] deals with T1, Ephrin type-A receptor 3 (Homo sapiens) (UniProt P29320).
T1 sequence (whole entry): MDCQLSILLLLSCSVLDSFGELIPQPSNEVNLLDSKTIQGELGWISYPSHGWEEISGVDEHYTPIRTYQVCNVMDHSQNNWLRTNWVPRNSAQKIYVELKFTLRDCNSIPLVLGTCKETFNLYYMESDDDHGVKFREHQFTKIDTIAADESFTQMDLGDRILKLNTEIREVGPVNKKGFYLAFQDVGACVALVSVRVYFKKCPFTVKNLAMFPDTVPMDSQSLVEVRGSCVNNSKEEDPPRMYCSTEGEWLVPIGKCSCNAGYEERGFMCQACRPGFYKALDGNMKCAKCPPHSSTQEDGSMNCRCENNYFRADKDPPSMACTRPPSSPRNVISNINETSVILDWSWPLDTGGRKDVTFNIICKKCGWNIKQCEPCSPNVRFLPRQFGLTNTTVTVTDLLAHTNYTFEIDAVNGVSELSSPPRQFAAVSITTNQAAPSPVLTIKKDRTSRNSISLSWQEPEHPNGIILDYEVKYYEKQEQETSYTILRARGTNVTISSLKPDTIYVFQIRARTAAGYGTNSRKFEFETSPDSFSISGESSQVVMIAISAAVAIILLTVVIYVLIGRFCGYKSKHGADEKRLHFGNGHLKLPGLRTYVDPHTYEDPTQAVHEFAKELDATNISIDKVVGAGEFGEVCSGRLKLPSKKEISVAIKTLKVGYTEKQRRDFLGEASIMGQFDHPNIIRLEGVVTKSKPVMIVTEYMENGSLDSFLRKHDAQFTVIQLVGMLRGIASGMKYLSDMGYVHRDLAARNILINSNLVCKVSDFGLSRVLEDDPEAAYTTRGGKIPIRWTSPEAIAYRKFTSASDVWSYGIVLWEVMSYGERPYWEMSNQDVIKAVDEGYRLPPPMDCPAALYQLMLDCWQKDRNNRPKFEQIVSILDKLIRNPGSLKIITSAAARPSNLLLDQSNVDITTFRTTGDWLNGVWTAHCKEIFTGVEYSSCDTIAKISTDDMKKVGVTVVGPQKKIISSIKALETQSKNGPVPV
Conditions: at 10 µM.

Experiment [2] has as its target Ephrin type-A receptor 4 (Homo sapiens) (UniProt P54764). Conditions: at 1 µM.
For experiment [3] the target is unchanged. The note with it: at 10 µM.
Experiment [4] addresses Ephrin type-A receptor 5 (Homo sapiens) (UniProt P54756). The note with it: at 1 µM.
For experiment [5] the target is unchanged. Conditions: at 10 µM.
The target of experiment [6] is Ephrin type-A receptor 7 (Homo sapiens) (UniProt Q15375). Conditions: at 1 µM.
Sequence of Ephrin type-A receptor 7 (Homo sapiens) (Q15375 28-998 limits assumed): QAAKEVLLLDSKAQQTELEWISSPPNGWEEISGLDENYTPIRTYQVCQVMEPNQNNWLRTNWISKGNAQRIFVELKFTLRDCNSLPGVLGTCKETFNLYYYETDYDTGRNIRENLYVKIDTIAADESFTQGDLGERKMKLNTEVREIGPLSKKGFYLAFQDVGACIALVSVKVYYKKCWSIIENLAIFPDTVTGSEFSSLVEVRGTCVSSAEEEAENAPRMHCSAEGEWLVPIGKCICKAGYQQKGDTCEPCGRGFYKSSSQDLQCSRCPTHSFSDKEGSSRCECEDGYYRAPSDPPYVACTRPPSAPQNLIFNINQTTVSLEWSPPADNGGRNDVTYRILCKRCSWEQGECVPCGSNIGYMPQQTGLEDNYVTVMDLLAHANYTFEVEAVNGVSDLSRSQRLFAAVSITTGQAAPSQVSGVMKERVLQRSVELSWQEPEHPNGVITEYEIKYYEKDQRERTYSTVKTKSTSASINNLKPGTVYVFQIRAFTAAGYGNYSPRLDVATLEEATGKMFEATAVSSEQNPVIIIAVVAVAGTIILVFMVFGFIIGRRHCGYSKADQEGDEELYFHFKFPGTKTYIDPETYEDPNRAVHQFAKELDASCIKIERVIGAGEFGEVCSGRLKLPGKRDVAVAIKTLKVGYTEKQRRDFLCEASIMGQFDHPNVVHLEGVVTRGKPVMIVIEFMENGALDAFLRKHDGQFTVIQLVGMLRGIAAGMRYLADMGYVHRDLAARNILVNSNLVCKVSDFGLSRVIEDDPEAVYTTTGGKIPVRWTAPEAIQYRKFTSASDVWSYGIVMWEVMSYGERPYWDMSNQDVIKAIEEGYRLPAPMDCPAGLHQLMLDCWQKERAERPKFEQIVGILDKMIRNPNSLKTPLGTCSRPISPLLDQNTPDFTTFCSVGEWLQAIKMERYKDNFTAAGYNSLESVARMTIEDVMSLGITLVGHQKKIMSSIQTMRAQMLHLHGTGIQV
For experiment [7] the target is unchanged. The note with it: at 10 µM.
Experiment [8] deals with T2, Ephrin type-A receptor 8 (Homo sapiens) (UniProt P29322).
T2 sequence (whole entry): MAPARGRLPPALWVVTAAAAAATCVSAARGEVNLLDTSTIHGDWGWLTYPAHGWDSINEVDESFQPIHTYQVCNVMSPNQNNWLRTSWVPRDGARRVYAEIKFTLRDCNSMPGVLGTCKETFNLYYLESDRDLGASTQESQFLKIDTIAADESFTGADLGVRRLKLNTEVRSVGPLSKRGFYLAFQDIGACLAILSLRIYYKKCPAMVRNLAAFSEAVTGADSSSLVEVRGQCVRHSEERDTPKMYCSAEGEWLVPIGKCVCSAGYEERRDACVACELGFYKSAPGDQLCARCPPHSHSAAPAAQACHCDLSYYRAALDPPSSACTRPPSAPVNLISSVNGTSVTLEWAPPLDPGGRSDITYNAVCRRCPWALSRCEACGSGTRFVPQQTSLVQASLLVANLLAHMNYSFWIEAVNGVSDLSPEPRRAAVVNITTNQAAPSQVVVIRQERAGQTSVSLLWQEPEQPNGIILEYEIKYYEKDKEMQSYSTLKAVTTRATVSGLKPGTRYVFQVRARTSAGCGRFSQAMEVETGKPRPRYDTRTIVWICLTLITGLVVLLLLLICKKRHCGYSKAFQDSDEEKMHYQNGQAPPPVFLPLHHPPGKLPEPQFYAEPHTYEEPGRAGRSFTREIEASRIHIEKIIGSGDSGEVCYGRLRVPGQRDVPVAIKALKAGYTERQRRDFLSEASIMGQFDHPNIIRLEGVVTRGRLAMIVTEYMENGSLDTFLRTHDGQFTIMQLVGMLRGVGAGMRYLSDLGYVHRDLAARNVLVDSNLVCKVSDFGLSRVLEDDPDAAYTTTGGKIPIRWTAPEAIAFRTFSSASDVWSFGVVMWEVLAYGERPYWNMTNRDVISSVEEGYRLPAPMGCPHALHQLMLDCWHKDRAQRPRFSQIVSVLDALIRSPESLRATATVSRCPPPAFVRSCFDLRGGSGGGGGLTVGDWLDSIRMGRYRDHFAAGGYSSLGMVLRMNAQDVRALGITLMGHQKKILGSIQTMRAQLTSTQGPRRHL
Conditions: at 1 µM.

In experiment [9] the target is T3, Ephrin type-B receptor 1 (Homo sapiens) (UniProt P54762).
T3 sequence (whole entry): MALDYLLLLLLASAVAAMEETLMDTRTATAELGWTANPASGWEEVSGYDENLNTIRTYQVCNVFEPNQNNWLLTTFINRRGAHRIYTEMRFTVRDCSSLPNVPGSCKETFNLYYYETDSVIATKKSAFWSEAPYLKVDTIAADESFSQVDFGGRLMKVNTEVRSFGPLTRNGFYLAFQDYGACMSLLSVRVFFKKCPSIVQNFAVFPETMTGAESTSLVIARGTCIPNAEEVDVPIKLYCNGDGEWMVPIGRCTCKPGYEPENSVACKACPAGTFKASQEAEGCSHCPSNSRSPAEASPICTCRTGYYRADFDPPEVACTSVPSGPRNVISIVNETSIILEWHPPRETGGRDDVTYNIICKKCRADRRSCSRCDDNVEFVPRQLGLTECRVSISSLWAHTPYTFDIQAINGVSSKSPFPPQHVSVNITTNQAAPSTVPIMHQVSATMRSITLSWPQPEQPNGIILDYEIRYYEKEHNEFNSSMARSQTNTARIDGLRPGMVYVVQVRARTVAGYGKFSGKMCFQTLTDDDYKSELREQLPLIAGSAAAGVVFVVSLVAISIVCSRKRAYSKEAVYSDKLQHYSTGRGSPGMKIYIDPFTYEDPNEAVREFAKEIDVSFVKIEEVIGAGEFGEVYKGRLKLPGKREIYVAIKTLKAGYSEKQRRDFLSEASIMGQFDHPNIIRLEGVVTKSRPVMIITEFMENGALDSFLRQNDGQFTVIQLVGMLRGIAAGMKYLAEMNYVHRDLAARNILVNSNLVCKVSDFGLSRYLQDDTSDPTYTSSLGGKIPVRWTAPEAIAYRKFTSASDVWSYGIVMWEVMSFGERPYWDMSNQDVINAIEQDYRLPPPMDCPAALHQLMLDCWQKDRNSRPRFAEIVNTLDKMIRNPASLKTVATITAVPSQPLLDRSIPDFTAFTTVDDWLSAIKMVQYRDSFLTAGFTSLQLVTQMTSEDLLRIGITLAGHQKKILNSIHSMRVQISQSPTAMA
Conditions: at 1 µM.

Sequence of Ephrin type-A receptor 5 (Homo sapiens) (P54756 whole entry): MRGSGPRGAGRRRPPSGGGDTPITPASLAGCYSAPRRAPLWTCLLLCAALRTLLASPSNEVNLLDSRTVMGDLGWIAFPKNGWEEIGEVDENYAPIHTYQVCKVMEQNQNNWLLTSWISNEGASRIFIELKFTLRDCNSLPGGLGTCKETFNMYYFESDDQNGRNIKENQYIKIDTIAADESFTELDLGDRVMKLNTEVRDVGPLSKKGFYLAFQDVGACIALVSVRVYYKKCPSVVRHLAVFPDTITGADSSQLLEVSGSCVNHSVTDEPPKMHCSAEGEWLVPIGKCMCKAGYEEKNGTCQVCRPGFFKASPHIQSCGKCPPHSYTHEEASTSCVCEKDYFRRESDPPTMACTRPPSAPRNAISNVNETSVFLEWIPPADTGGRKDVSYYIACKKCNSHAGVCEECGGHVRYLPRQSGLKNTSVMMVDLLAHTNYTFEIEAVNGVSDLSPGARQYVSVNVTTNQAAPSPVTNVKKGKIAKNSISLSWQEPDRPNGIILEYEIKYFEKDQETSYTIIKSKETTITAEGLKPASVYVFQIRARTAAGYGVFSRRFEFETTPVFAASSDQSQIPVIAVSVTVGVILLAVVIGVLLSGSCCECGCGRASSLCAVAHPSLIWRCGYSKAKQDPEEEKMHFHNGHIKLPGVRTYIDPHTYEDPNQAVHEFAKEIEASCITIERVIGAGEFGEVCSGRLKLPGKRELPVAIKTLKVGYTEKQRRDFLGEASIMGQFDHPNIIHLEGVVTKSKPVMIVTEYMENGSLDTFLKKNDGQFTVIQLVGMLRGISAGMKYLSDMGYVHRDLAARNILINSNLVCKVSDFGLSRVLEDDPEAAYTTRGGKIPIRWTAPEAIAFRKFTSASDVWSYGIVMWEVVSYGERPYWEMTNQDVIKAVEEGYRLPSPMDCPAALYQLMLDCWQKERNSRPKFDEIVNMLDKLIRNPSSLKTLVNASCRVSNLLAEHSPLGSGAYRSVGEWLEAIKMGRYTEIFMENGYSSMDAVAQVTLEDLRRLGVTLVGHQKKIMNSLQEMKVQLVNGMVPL
Sequence of Ephrin type-A receptor 4 (Homo sapiens) (P54764 whole entry): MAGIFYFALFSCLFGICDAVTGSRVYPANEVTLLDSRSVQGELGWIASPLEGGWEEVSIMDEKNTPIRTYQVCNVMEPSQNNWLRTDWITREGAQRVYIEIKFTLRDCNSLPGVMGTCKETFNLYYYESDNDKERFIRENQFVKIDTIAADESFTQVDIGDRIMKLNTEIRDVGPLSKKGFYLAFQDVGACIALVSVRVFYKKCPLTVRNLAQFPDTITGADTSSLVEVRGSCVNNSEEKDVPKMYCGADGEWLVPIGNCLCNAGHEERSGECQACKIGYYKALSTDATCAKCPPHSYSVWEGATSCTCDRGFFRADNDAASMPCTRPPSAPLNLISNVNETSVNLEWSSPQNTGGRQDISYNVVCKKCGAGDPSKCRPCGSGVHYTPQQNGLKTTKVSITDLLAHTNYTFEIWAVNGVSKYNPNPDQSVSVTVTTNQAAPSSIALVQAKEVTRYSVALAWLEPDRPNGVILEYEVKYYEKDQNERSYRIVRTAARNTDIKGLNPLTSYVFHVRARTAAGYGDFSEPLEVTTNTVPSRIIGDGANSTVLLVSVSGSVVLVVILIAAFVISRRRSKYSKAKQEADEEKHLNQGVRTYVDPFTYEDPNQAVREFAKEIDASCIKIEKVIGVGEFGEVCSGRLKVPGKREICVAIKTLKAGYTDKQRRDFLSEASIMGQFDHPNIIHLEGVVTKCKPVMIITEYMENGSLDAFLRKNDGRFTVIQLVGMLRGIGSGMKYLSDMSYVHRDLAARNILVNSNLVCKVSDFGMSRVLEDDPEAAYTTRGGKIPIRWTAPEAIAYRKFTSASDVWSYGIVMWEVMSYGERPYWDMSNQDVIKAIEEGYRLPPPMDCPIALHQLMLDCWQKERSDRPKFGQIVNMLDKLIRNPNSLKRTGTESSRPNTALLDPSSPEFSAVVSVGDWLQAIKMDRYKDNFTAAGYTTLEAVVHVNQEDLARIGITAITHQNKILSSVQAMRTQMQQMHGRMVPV

For the compound `CC[n+]1c(/C=C/N(C)c2ccccc2)n(-c2ccccc2)c2ccc(-c3nc4ccccc4s3)cc21`, the residual activity in experiment [1] was found to be 92%; in [2], 106%; in experiment [3], 85%; in experiment [4] it was 120%; in [5], 110%; in [6], 108%. The values for the residual activity in experiment [7], in [8] and in experiment [9] were 96%, 114% and 103%, respectively.

By residual activity is commonly meant the signal under treatment as a percentage of the control signal.
